# Results from PubChem BioAssay (NCI).
# The panel holds about 79,000 compounds, 15% with a hit somewhere; the sample as a whole holds those more often. Active and inactive are the calls of the source. Rule as the data show it: active = growth inhibition above about 70%; inactive = the rest.
# Assay: NCI Yeast Anticancer Drug Screen. Data for the sgs1 mgt1 strain (AID 161);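 also: 0% = growth of cultures given vehicle only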
# Conditions: S. cerevisiae sgs1 mgt1 strain, at 50.0 µM, active compounds read high
# Summary of the method: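 Genetically altered yeast, compound exposure, growth inhibition relative to vehicle.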
row,Compound,growth inhibition
1,CC(OC(=O)Nc1cccc(Cl)c1)c1ccccc1 (centres undefined),99.5% (active)
2,O=C(O)/C=C/c1c2ccccc2cc2ccccc12,94.7% (active)
3,Cc1c[nH]c2c(O)cc3c(c12)[C@H](CCl)CN3C(=O)c1cc2cc(NC(=O)Nc3ccc4[nH]c(C(=O)N5C[C@@H](CCl)c6c5cc(O)c5[nH]cc(C)c65)cc4c3)ccc2[nH]1,-12.9% (inactive)
4,Cc1ccc(S(=O)(=O)OC(C=O)C(O)C(O)COC(c2ccccc2)(c2ccccc2)c2ccccc2)cc1 (centres undefined),86.4% (active)
5,COc1cc2c(cc1C(C)C)CCC1C(C)(C#N)CCCC21C (centres undefined),47.5% (inactive)
6,Fc1ccc(NC(=S)SCc2ccc(Cl)c(Cl)c2)c(F)c1,99.2% (active)
7,COC(=O)/C=C(\NC1CC(OC2C[C@](O)(C(C)=O)Cc3c(O)c4c(c(O)c32)C(=O)c2c(OC)cccc2C4=O)OC(C)C1O)C(=O)OC (some centres undefined),97.7% (active)
8,O=C1CSC(=S)N1c1ccc(F)cc1F,65.2% (inactive)
9,CS(=O)(=O)OCCN(CCOS(C)(=O)=O)c1ccc(C=Nc2ccc3ccccc3c2)c(Cl)c1,34% (inactive)
10,CN(C)C(=O)Nc1ccc(Cc2ccc(NC(=O)N(C)C)cc2)cc1,27.6% (inactive)
11,O=c1c(Cl)c(Cl)c(=O)c2sc3cc(Cl)ccc3[nH]c1=2,88% (active)
12,O=S(=O)(O)C(O)c1ccc2ccc3cccc4ccc1c2c34 (centres undefined),67.8% (inactive)
13,N#Cc1cc([N+](=O)[O-])ccc1NC(=O)/C(=N/N)C(C(=O)c1ccc(Cl)c(Cl)c1)C1OC(=O)c2ccccc21 (centres undefined),91.2% (active)
14,O=C(Nc1ccc(Cl)c(Cl)c1Cl)Oc1c(Cl)c(Cl)c(Cl)c(Cl)c1Cl,99.6% (active)
15,O=[N+]([O-])c1cc(Cl)cc2c1nc(NCCO)c1ccccc12,79.7% (active)
16,CCNc1nc(C(F)(F)F)nc2nc[nH]c12,-20.1% (inactive)
17,CC1CCN(CCOC(=O)C(c2ccccc2)C2C=CCCC2)C1 (centres undefined),51.1% (inactive)
18,CCOC(=O)c1c(N)sc2c1CCCCC2,52% (inactive)
19,CC(C(O)Cc1ccccc1)N(C)N=Nc1ccc([N+](=O)[O-])cc1 (centres undefined),85.7% (active)
20,O=[N+]([O-])c1ccc(/C=c2\sc3scc(-c4ccc([N+](=O)[O-])cc4)[n+]3\c2=C/c2ccc([N+](=O)[O-])cc2)cc1,97.5% (active)
21,Oc1cc(C(c2ccccc2)c2ccccc2)c2ccccc2c1O,98.5% (active)
22,CC1=CC2OC3CC4OC(=O)/C=C/C=C/C(C(C)O)OCC(=O)C(C)CC(=O)OCC2(CC1)C4(C)C31CO1 (centres undefined),91.8% (active)
23,CC(NNC(=S)N1CCCCCC1)c1cc2ccccc2cn1 (centres undefined),86.6% (active)
24,CC(C)C1=CC23CCC4C(C)(C(=O)O)CCCC4(C)C2CC1C1C(=O)C=CC(=O)C13 (centres undefined),90.2% (active)

# Assay: NCI Yeast Anticancer Drug Screen. Data for the cln2 rad14 strain (AID 165);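 also: 0% = growth equal to vehicle treated cultures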
# Conditions: S. cerevisiae cln2 rad14 strain, at 5.0 µM (retest, dose inferred, filed as 0.5), active compounds read high
# Summary of the method: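 Growth of compound-exposed yeast (cln2 rad14 genotype) measured and expressed as inhibition relative to vehicle.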
row,Compound,growth inhibition
1,Cc1ccc(O)c(C(c2cc(C)ccc2O)c2ccccc2Cl)c1,98% (active)
2,O=c1ssc(=Nc2ccc(Cl)cc2)n1-c1ccc(Cl)cc1,16% (inactive)
3,CC(=O)OC1CCC2(C)C(CCC3C4=CCC(C5COC(=O)C5)C4(C)CCC32)C1 (centres undefined),-2% (inactive)
4,CCN(CC)CCCC(C)Nc1cc(F)cc2cccnc12 (centres undefined),10% (inactive)
5,CC1CN(CCCN2c3ccccc3Sc3ccc(Cl)cc32)C(C)(C)C1 (centres undefined),10% (inactive)
6,O=S(=O)(O)c1ccc2c(c1)C1C(C3C2C2(Cl)C(Cl)=C(Cl)C3(Cl)C2(Cl)Cl)C2(Cl)C(Cl)=C(Cl)C1(Cl)C2(Cl)Cl (centres undefined),34% (inactive)
7,OC(CN1CCC(c2ccccc2)CC1)c1ccc(Br)cc1 (centres undefined),64% (inactive)
8,CCOC(=O)/C(C#N)=C\c1cccc2ccccc12,-17% (inactive)
9,COc1ccc2c(c1)CCC(N1CCCC(O)C1)C2 (centres undefined),25% (inactive)
10,COc1cccc(N2CCN(CC(O)COc3cc4c(c5c3CCCC5)CCCC4)CC2)c1 (centres undefined),13% (inactive)
11,CC(=O)Oc1ccc(Cl)cc1Cc1cc(Cl)ccc1OC(C)=O,-4% (inactive)
12,CC(O)c1c2c(cc3c1CC1(C3)Cc3cc4c(c(C(C)O)c3C1)CCC4)CCC2 (centres undefined),1% (inactive)
13,O=c1c2ccccc2nc(-c2ccccc2)n1NC(=S)Nc1ccc(Cl)cc1[N+](=O)[O-],8% (inactive)
14,O=C(CCCN1CCc2[nH]c3cc(F)ccc3c2C1)c1ccc(F)cc1,-9% (inactive)
15,OC(C(=Nc1ccccc1)c1ccccc1)c1ccccc1 (centres undefined),-3% (inactive)
16,N#CC1CCCC(Cc2ccccc2)(c2ccccc2)C1=O (centres undefined),-1% (inactive)
17,CC(OC(=O)Nc1cccc(Cl)c1)c1ccccc1 (centres undefined),7% (inactive)
18,O=C(O)/C=C/c1c2ccccc2cc2ccccc12,9% (inactive)
19,Cc1c[nH]c2c(O)cc3c(c12)[C@H](CCl)CN3C(=O)c1cc2cc(NC(=O)Nc3ccc4[nH]c(C(=O)N5C[C@@H](CCl)c6c5cc(O)c5[nH]cc(C)c65)cc4c3)ccc2[nH]1,14% (inactive)
20,Cc1ccc(S(=O)(=O)OC(C=O)C(O)C(O)COC(c2ccccc2)(c2ccccc2)c2ccccc2)cc1 (centres undefined),99% (active)

row,Compound,growth inhibition
1,COc1cc2c(cc1C(C)C)CCC1C(C)(C#N)CCCC21C (centres undefined),1% (inactive)
2,Fc1ccc(NC(=S)SCc2ccc(Cl)c(Cl)c2)c(F)c1,-6% (inactive)
3,COC(=O)/C=C(\NC1CC(OC2C[C@](O)(C(C)=O)Cc3c(O)c4c(c(O)c32)C(=O)c2c(OC)cccc2C4=O)OC(C)C1O)C(=O)OC (some centres undefined),2% (inactive)
4,O=C1CSC(=S)N1c1ccc(F)cc1F,-3% (inactive)
5,CS(=O)(=O)OCCN(CCOS(C)(=O)=O)c1ccc(C=Nc2ccc3ccccc3c2)c(Cl)c1,11% (inactive)
6,CN(C)C(=O)Nc1ccc(Cc2ccc(NC(=O)N(C)C)cc2)cc1,5% (inactive)
7,O=c1c(Cl)c(Cl)c(=O)c2sc3cc(Cl)ccc3[nH]c1=2,2% (inactive)
8,O=S(=O)(O)C(O)c1ccc2ccc3cccc4ccc1c2c34 (centres undefined),-4% (inactive)
9,N#Cc1cc([N+](=O)[O-])ccc1NC(=O)/C(=N/N)C(C(=O)c1ccc(Cl)c(Cl)c1)C1OC(=O)c2ccccc21 (centres undefined),1% (inactive)
10,O=C(Nc1ccc(Cl)c(Cl)c1Cl)Oc1c(Cl)c(Cl)c(Cl)c(Cl)c1Cl,13% (inactive)
11,O=[N+]([O-])c1cc(Cl)cc2c1nc(NCCO)c1ccccc12,46% (inactive)
12,CCNc1nc(C(F)(F)F)nc2nc[nH]c12,-5% (inactive)
13,CC1CCN(CCOC(=O)C(c2ccccc2)C2C=CCCC2)C1 (centres undefined),7% (inactive)
14,CCOC(=O)c1c(N)sc2c1CCCCC2,-53% (inactive)
15,CC(C(O)Cc1ccccc1)N(C)N=Nc1ccc([N+](=O)[O-])cc1 (centres undefined),21% (inactive)
16,O=[N+]([O-])c1ccc(/C=c2\sc3scc(-c4ccc([N+](=O)[O-])cc4)[n+]3\c2=C/c2ccc([N+](=O)[O-])cc2)cc1,94% (active)
17,Oc1cc(C(c2ccccc2)c2ccccc2)c2ccccc2c1O,13% (inactive)
18,CC1=CC2OC3CC4OC(=O)/C=C/C=C/C(C(C)O)OCC(=O)C(C)CC(=O)OCC2(CC1)C4(C)C31CO1 (centres undefined),72% (active)
19,CC(NNC(=S)N1CCCCCC1)c1cc2ccccc2cn1 (centres undefined),90% (active)
20,CC(C)C1=CC23CCC4C(C)(C(=O)O)CCCC4(C)C2CC1C1C(=O)C=CC(=O)C13 (centres undefined),75% (active)
